Results reported in PubChem BioAssay AID1259423 (Fisher Drug Discovery Resource Center, 2018).
In all, about 270,000 compounds went through this assay and about 410 (0.15%) were called active. No stated cut-off is given here; in the data, active means activation above about 40%; inactive means the rest, inconclusive results apart. This excerpt belongs to a sample that is enriched for actives.

Test system: Aedes aegypti neuropeptide Y-like receptor 7 (NPYLR7)
Assay: agonists of mosquito NPYLR7 receptor, primary screen, cell-based, Aedes aegypti, calcium fluorescence, mosquito biting behavior (AID 1259423);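 further: 0% = vehicle and 100% = reference agonist at the receptor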
Conditions: HEK293T NPYLR7/Galpha15, GCaMP6s calcium fluorescence, at 10 µM, stronger effect = higher value
[1] = measured here: Max-Min RFU normalised activation

## CCCCN(C)C(=O)c1nn(Cc2ccc(S(=O)(=O)N(C)c3ccccc3)cc2)c2ccccc12
  activation: 11.3% (inactive)
[1]
  activation: 10%

## CNC(C)c1nc2ccccc2c(=O)n1-c1ccc(Br)cc1 (stereo not drawn)
  activation: 0.997% (inactive)
[1]
  activation: 9.08%

## CC(C)CN(Cc1cc(NC(=O)c2cccc(F)c2)ccc1N(C)C1CCN(C)CC1)C(=O)c1ccccc1Cl
  activation: 1.98% (inactive)
[1]
  activation: 1.76%

## N#[N+]c1c[nH]c2ccccc2c1=O
  activation: -8.5% (inactive)
[1]
  activation: -5.61%
